Screening data as filed in PubChem BioAssay.
Only some compounds are listed: those with a hit (about 2.2% of all), similar ones and a draw of the others.
NPR1 activator: GC-A (human) enzyme activation. AID 1671463. HEK293 GC-A cells, cGMP TR-FRET, EC30 ANP; 0% at EC30 ANP, 100% saturating ANP. hit rate 0.14% among 370,000. activation, % at 10 µM. P16066; in the data active = activation above about 40%
ADAM10 inh: ADAM10 inhibition, QFRET primary screen. O14672. recombinant ADAM10, EDANS/DABCYL FRET peptide cleavage, 3 h. inhibition, % at 7 µM. hit rate 0.62% among 370,000. AID 720582;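 active = inhibition above a per-campaign cutoff equal to the mean of compounds falling between control-based bounds plus 3 SD, cut at about 20% in these data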;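 note: 0% = DMSO wells while the 100% control is not disclosed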
KLK7 zymogen act: activators of human kallikrein-7 zymogen; P49862; purified proKLK7, EDANS-DABCYL substrate fluorescence; 100% is mature enzyme control, 0% vehicle; activation, % at 7 µM; hit rate 0.9% among 370,000;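 active = activation above the mean of all tested compounds plus 3 SD, computed per campaign excluding outliers beyond control limits, cut at about 13% in these data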
GC-B act: GC-B (human) receptor activation; hit rate 0.11% among 370,000; P20594; HEK293-GC-B cells, CNP EC30, cGMP TR-FRET; 0% at EC30 CNP, 100% saturating CNP; AID 1920062; activation, % at 10 µM;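 active = activation at 10 µM reaching about 35% in either raw or pattern-adjusted values, limit read from the data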
ADAM17 inh: ADAM17 inhibition, QFRET primary screen; P78536; recombinant ADAM17, EDANS/DABCYL FRET peptide cleavage; inhibition, % at 6.95 µM; hit rate 0.83% among 370,000;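 active = inhibition above the mean of compounds lying between control limits plus 3 SD, set per campaign, cut at about 8.5% in these data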;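 note: 0% = DMSO-only wells as the low control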
Target sequence (P78536 215-824 limits assumed): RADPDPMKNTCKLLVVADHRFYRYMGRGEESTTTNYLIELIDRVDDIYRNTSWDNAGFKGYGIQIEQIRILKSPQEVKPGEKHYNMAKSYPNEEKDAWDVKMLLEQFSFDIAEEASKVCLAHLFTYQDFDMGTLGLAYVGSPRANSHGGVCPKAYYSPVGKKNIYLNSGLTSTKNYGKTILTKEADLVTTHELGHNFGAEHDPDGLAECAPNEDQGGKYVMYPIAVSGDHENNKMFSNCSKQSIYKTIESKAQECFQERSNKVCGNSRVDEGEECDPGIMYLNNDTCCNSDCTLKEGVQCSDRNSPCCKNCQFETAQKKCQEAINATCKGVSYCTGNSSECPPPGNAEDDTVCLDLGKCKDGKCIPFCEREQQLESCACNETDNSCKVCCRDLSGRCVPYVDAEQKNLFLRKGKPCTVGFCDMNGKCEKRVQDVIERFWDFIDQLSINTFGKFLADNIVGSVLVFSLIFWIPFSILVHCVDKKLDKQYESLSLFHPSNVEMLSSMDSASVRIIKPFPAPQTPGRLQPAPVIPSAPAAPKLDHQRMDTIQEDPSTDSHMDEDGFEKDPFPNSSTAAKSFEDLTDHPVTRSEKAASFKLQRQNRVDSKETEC
ADAM10 confirm: confirmation of inhibitors of human ADAM10. shares compounds with ADAM10 inh. ADAM10 QFRET peptide cleavage, EDANS fluorescence. inhibition, % at 6.95 µM. hit rate 1% among 2,100. AID 743208;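 active = inhibition above about 20% chosen separately for each screening run, limit read from the data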;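 note: 0% = DMSO wells and 100% = marimastat wells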
ADAM17 counter: inhibits human ADAM17 in ADAM10 exosite counter-screen | shares compounds with ADAM10 inh | ADAM17 QFRET peptide cleavage, EDANS fluorescence | inhibition, % at 6.95 µM | hit rate 0.5% among 2,100 | AID 743214;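 active = mean triplicate inhibition above the solvent-only control wells' mean plus 3 SD, cut at about 12% in these data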;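 note: 0% = DMSO wells and 100% = marimastat wells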
The depositor's hits bear a star; nt = no result shown.

SMILES	NPR1 activator	ADAM10 inh	KLK7 zymogen act	GC-B act	ADAM17 inh	ADAM10 confirm	ADAM17 counter
Cc1nc2ccc(NC(=O)c3ccc(Cl)c([N+](=O)[O-])c3)cc2s1	12	9	0	2	-1	nt	nt
Cc1cccc(-c2noc(CNC(=O)c3ccc4c(c3)OCO4)n2)c1	0	23*	0	-9	2	0	1
Cc1ccc(Cn2nnc3c(=O)[nH]c(C4CCN(S(=O)(=O)c5ccc(F)cc5)CC4)nc32)cc1	1	21*	0	0	6	1	1
O=C(O)c1ccc(Nc2cc(Cl)c3nonc3c2[N+](=O)[O-])cc1	2	-3	0	-1	2	nt	nt
O=C(CCn1nnc(-c2cccs2)n1)NCc1ccco1	1	-1	0	4	0	nt	nt
COC(=O)[C@]12C[C@H](CC(=O)N3CCN(C(=O)C4CC4)CC3)C(=O)N(CCc3ccc(OC)c(OC)c3)C1=C[C@H](C1CCCC1)O[C@@H]2C	3	-2	1	13	-1	nt	nt
O=C(COC(=O)CCSc1ccccc1Cl)Nc1ccc(F)cc1F	5	23*	0	2	7	2	1
Cc1cc(C)nc(NS(=O)(=O)c2ccc(NC(=O)c3ccccc3[N+](=O)[O-])cc2)n1	1	-4	0	-5	-3	nt	nt
O=C(O)c1cc2cc(Cl)cc(Cl)c2oc1=O	2	-3	0	-5	-4	nt	nt
CCOC(=O)[C@]12CCCC3=C1N(CCC3)C(=O)[C@@H](CC(=O)N1CCN(C(=O)C3CC3)CC1)C2	2	-3	0	7	-3	nt	nt
Cc1ccc(NC(=O)CSc2nnc(CSc3nc(C)cc(C)n3)n2Cc2ccco2)c(C)c1	-6	2	0	6	2	nt	nt
S=c1[nH]nc(CSc2nc3ccccc3s2)o1	-4	25*	0	-11	6	-3	0
C[C@H]1[C@@H](OC(=O)NCCc2c[nH]c3ccccc23)CC[C@@]23CCCN2C(=O)CCC[C@@H]13	0	-1	nt	-3	1	nt	nt
Cc1ccc(-c2cc(-c3nnc(SCC(=O)N4c5ccccc5Sc5ccc(Cl)cc54)n3N)[nH]n2)cc1	-8	0	0	-2	1	nt	nt
O=S1(=O)c2ccc(N3CCSCC3)cc2Oc2ccccc2CN1Cc1cn(Cc2ccc(C(F)(F)F)cc2)nn1	-2	20*	-1	3	-1	10	3
Cc1ccc(C(=O)Nc2ccccc2Oc2ccccc2)cc1[N+](=O)[O-]	-1	22*	1	3	5	4	0
COc1ccc(S(=O)(=O)NC(=O)C2(C)CCN2C(=O)Cc2ccccc2Cl)cc1 (stereo not given)	-1	86*	1	0	-1	0	0
Cc1ccc(NC(=O)C2CCN(c3nnc(-n4cccc4)s3)CC2)cc1C	0	3	1	-1	1	nt	nt
COc1cc(Br)cc(CNc2ccc(F)c([N+](=O)[O-])c2)c1O	-12	20*	0	-12	6	4	1
COC(=O)C1CN(Cc2cn(Cc3ccc(OC)cc3)nn2)CCS(=O)(=O)N1Cc1ccc(OC)cc1 (stereo not given)	0	-6	0	-2	-1	nt	nt
O=C(NC1=N[C@@]2(C=C3CCCCC3n3c(=O)n(-c4ccccc4)c(=O)n32)[C@H](Cc2ccccc2)N1Cc1ccccc1)c1ccccc1 (stereo not given in full)	-2	20*	0	3	9.7*	9	6
CC1CCCN(Cc2c(O)ccc3c(=O)c(-c4ccc(Cl)cc4)coc23)C1 (stereo not given)	-1	-202	-1	1	-92	nt	nt
N#Cc1ccc(CSc2ccccn2)c(Cl)c1	-2	-10	0	0	-1	nt	nt
COC(=O)C1CN(Cc2ccc(C)cc2)CCS(=O)(=O)N1Cc1cn(Cc2ccccc2)nn1 (stereo not given)	-6	3	0	-4	-1	nt	nt
CCCc1ccc(Oc2cn[nH]c2-c2ccc(O)cc2O)cc1	40*	22*	0	1	6	7	2
SMILES	NPR1 activator	ADAM10 inh	KLK7 zymogen act	GC-B act	ADAM17 inh	ADAM10 confirm	ADAM17 counter
Oc1ccc(Cl)c(CN2CCN(c3ncc(Cc4ccccc4)cn3)CC2)c1	3	25*	1	16	14*	5	3
CCCCn1c(NCc2cc(C)ccc2O)nc2ccccc21	-10	23*	1	-14	6	3	1
CC(C)CC(COCc1cccc(C(F)(F)F)c1)N1CCN(C(=O)c2cccc(C(F)(F)F)c2)CCC1=O (stereo not given)	-4	21*	1	-8	7	3	0
CC(C)C[C@@H]1COc2cc(Br)ccc2S(=O)(=O)N1Cc1cn(Cc2ccco2)nn1	0	0	1	-3	-2	nt	nt
COC(=O)[C@]12C[C@H](CC(=O)NCCCCc3ccccc3)C(=O)N(Cc3ccc4c(c3)OCO4)C1=C[C@H](C(C)C)O[C@@H]2C1CC1	-3	21*	0	-6	6	6	3
CCOc1cccc(C(=O)Nc2ccc3ccccc3c2)c1	1	10	0	-2	7	nt	nt
COc1cc(/C=N/NC(=O)c2ccc(C)nc2)cc([N+](=O)[O-])c1O	-6	22*	0	-1	6	1	-1
COc1ccc(NC(=O)Cc2coc3cc(C)c(C(C)C)cc23)cc1S(=O)(=O)N1CCOCC1	-2	22*	1	5	7	4	1
COc1ccc(/C=N\NC(=O)CCc2c(C)n[nH]c2C)c(OC)c1OC	2	3	0	-2	-3	nt	nt
Cc1ccc(S(=O)(=O)N2CCC(=O)N2)cc1	-1	28*	0	0	0	12	1
CCCCCCn1cc(CN2CC=CS2(=O)=O)nn1	4	1	0	5	-3	nt	nt
Cc1ccc(NC(=O)[C@@H]2CC(=O)O[C@@H]2c2ccccc2)c(C)c1	4	-3	0	7	-3	nt	nt
Nn1c(SCC(=O)N2CCOCC2)nnc1-c1cc(-c2ccc(F)cc2)n[nH]1	4	2	0	-10	5	nt	nt
CCOC(=O)c1cccc(NC(=O)CN(C)S(=O)(=O)c2ccco2)c1	5	0	0	-6	-2	nt	nt
